Assay [1] in a line: qHTS profiling of the MIPE4 collection as inhibitors of Plasmodium falciparum (DD2) proliferation (AID 743345; call rule not given here). Particulars: P. falciparum Dd2 in erythrocytes, SYBR Green DNA, 72 h; at 28.5 µM (top of the series) unless noted. A digest of the protocol: (§1)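 Parasite DNA was quantified by SYBR Green I fluorescence (ex 485, em 535 nm) after overnight lysis in saponin/Triton buffer at room temperature. Cultures at 0.3% parasitemia and 2.5% hematocrit were first exposed to compound for 72 h at 37 C; signals were normalised to artemisinin (0.29 uM) and vehicle wells.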
(qHTS replaces the single test concentration by a dilution series.)

Assay [2] can be described thus: qHTS profiling of the MIPE4 collection as inhibitors of Plasmodium falciparum (DD2) proliferation (Rep 2) (AID 743346; call rule not given here). The conditions noted are these: P. falciparum Dd2 in erythrocytes, SYBR Green DNA, 72 h; at 28.5 µM (top of the series) unless noted. Summed up: as §1
The nature of assay [3]: High-throughput drug toxicity screening in the BPDCN cell line Gen2.2 (AID 1224824; call rule not given here;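 further: cells exposed to compounds for 48 h before reading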). Particulars: Gen2.2 BPDCN cells; at 45.8 µM (top of the series) unless noted. A digest of the protocol:
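CellTiter-Glo luminescence after 48 h compound exposure of Gen2.2 cells; percent activity set with DMSO as 100% and bortezomib (9.2 uM final) as 0%. Cells seeded at 500 per well, RPMI + 10% FBS, 37 °C.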

Assay [4] can be described thus: High-throughput drug toxicity screening in the BPDCN cell line Cal-1 (AID 1224825; call rule not given here). Particulars: Cal-1 BPDCN cell viability, qHTS; at 45.8 µM (top of the series) unless noted. Summed up:
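Viability of the BPDCN line Cal-1 is measured as ATP-based luminescence (CellTiter-Glo) following 48 h incubation with compounds. Percent activity uses DMSO-treated wells as 100% and 9.2 uM bortezomib as 0%.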

A short description of assay [5]: qHTS assay for measurement of the activity of small molecule inhibitors on Zika virus induced Caspase-3 activity in human iPSC derived neural progenitor cells (hNPCs) (AID 1224857). Further: nearly all actives have a fitted effect of over 65% in size. Further: potency means the concentration at half of the fitted maximal effect. A digest of the protocol: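 Caspase-3/7 induction by a 6-hour ZIKV infection was quantified with a luminescent Caspase-Glo 3/7 reagent incubated 30 minutes at room temperature. Compounds were preincubated with hNPCs for 1 hour; inhibition was calculated against uninfected and infected control wells.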

A short description of assay [6]: qHTS assay for measurement of the activity of small molecule inhibitors on Zika virus induced Caspase-3 activity in human astrocytoma cells (AID 1224859).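 Further: plate controls were ZIKV-infected untreated cells for no effect and uninfected cells for full effect.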 Summed up:
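In SNB-19 cells plated at 250 cells/well and grown 16-20 h, compounds were applied 1 h before ZIKV (2 FFU/cell). Six hours later caspase-3/7 luminescence was recorded.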

A short description of assay [7]: qHTS Screen of the MIPE 4.0 Collection Against Ewings Sarcoma (RDES) (AID 1259252). Further: nearly all actives have a fitted effect of over 35% in size. Further: potency means the concentration at half of the fitted maximal effect. A digest of the protocol:
(§2)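 Compound titrations go onto adherent log-phase cells 4 h after seeding, incubate 48 h at 37C, then CellTiter-Glo luminescence reports viability relative to DMSO and cell-free controls.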

Assay [8] can be described thus: qHTS Screen of the MIPE 4.0 Collection Against Ewings Sarcoma (TC71) (AID 1259253). Further: nearly all actives have a fitted effect of over 40% in size. Further: potency means the concentration at half of the fitted maximal effect. Summed up:
as §2

A short description of assay [9]: qHTS Screen of the MIPE 4.0 Collection Against Ewings Sarcoma (EW8) (AID 1259255). Further: nearly all actives have a fitted effect of over 35% in size. Further: potency means the concentration at half of the fitted maximal effect.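 On viability: 100% = DMSO-treated cells and 0% = medium-only wells without cells.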 A digest of the protocol: as §2
Assay [10] in a line: qHTS profiling of the MIPE4 collection as inhibitors of Plasmodium falciparum (HB3) proliferation (AID 743347; call rule not given here;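 further: plate controls were DMSO vehicle wells for no effect and artemisinin wells for full effect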). The conditions noted are these: P. falciparum HB3 in erythrocytes, SYBR Green DNA, 72 h; at 28.5 µM (top of the series) unless noted. Summed up: as §1

Inconclusive results are not listed. The source made the active and inactive calls. Unless noted, the call rests on the fitted dose curve; in most records, active means well fitted inhibition curve with a large enough effect; inconclusive means small, poorly fitted or top-dose-only effect; inactive means no such curve, though single readings can be large or run the other way.

On to `CN[C@H]1[C@@H](O)[C@@H]2O[C@@H]3O[C@H](C)CC(=O)[C@]3(O)O[C@@H]2[C@@H](NC)[C@H]1O`, for which, in [1], the parasite growth remaining, % of DMSO control (lower = more inhibition) was determined as 85.6%. Besides, in assay [2], the parasite growth, % of control (lower = inhibition) came out at 19.2%. Besides, in assay [3], the cell viability, % of control (lower = more cytotoxic) is 9.59%. Further, in assay [4], the viability (% of control) was determined as 5.36%. The Potency in assay [5] is 16.6 µM (active); in [7], 0.0526 µM (active); in [8], 1.32 µM (active); in assay [9] it was 1.32 µM (active). The Potency entry in assay [6] was “inactive”.
In assay [1], `c1cc(N[C@@H]2CCNC2)nc(-c2cnc3ccc(-c4cn[nH]c4)cn23)c1` showed a parasite growth remaining, % of DMSO control (lower = more inhibition) of 8.57%. Besides, the parasite growth, % of control (lower = inhibition) in [2] is 9.64%. In assay [10], this compound came in with a growth, % of control of 3.77%. For the same compound, the cell viability, % of control (lower = more cytotoxic) in assay [3] came to 3.68%. Also, the viability (% of control) in assay [4] came out at 3.36%. Besides, the Potency entry in [5] and in assay [6] was “inactive” each time. Further, the Potency in assay [7] is 16.6 µM (active); in [8] it was 26.4 µM (active); in assay [9] it was 16.6 µM (active).
`CC(C(C)N1CC(=O)NC(=O)C1)N1CC(=O)NC(=O)C1` (stereo not drawn) gave a parasite growth remaining, % of DMSO control (lower = more inhibition) in [1] of 80.3%. The parasite growth, % of control (lower = inhibition) in [2] worked out at 105%. Also, the cell viability, % of control (lower = more cytotoxic) in assay [3] came to 158%. Also, the viability (% of control) in [4] was 27.4%. In addition, the Potency result in [5] and in assay [6] was “inactive” each time. For the same compound, the Potency in assay [7] was 0.743 µM (active); in assay [8], 0.59 µM (active); in [9] it was 0.743 µM (active).
`COc1cc2ncnc(Nc3cccc(Br)c3)c2cc1OC` showed a parasite growth remaining, % of DMSO control (lower = more inhibition) in assay [1] of 37.1%. In assay [2], the parasite growth, % of control (lower = inhibition) was 48.9%. The same compound came in with a growth, % of control in assay [10] of 8.18%. For the same compound, in assay [3], the cell viability, % of control (lower = more cytotoxic) was found to be 64%. In assay [4], the viability (% of control) came to 5.16%. For the same compound, the Potency entry in assay [5] and in assay [6] was “inactive” in each case. In addition, the Potency is 0.132 µM (active) in [7], 0.59 µM (active) in assay [8] and 1.48 µM (active) in assay [9].
As for `CCC[C@H]1C[C@H](C(=O)N[C@@H]([C@@H]2O[C@@H](SC)[C@@H](O)[C@@H](O)[C@@H]2O)[C@H](C)Cl)N(C)C1`, the parasite growth remaining, % of DMSO control (lower = more inhibition) in assay [1] was determined as 36%. In addition, in [2], the parasite growth, % of control (lower = inhibition) was 24.6%. Besides, the growth, % of control in assay [10] was found to be 25.3%. Moreover, the cell viability, % of control (lower = more cytotoxic) in assay [3] was 155%. In addition, in assay [4], the viability (% of control) was found to be 128%. Further, the Potency result in assay [5], in assay [6], in assay [7], in assay [8] and in [9] was “inactive” in each case.
In turn, `Cc1cncc2cccc(S(=O)(=O)N3CCCN(C(=O)CN)C[C@@H]3C)c12` came in with a parasite growth remaining, % of DMSO control (lower = more inhibition) in [1] of 89.9%. Also, the parasite growth, % of control (lower = inhibition) in assay [2] worked out at 51%. The same compound yielded a growth, % of control in assay [10] of 101%. Moreover, in assay [3], the cell viability, % of control (lower = more cytotoxic) worked out at 35.1%. Further, in [4], the viability (% of control) came to 36.2%. Besides, the Potency entry in [5] and in assay [6] was “inactive” each time. Also, the Potency was 8.33 µM (active) in assay [7], 14.8 µM (active) in [8] and 2.64 µM (active) in [9].
As to `C[C@@]12C[C@@]3(O)O[C@@H](O1)[C@]1(COC(=O)c4ccccc4)[C@@H]3C[C@@]12O[C@@H]1O[C@H](CO)[C@@H](O)[C@H](O)[C@@H]1O`, the parasite growth remaining, % of DMSO control (lower = more inhibition) in assay [1] is 96.7%. In addition, the parasite growth, % of control (lower = inhibition) in [2] was determined as 141%. The cell viability, % of control (lower = more cytotoxic) in assay [3] amounted to 109%. Besides, the viability (% of control) in assay [4] is 109%. The Potency result in [5], in [6], in assay [7], in assay [8] and in assay [9] was “inactive” in each case.
Compound `Oc1ccc([C@@H]2Oc3ccc(O)cc3[C@@H]3CCC[C@@H]32)cc1` came in with a parasite growth remaining, % of DMSO control (lower = more inhibition) in assay [1] of 90.8%. Moreover, the parasite growth, % of control (lower = inhibition) in assay [2] was determined as 47%. For the same compound, the cell viability, % of control (lower = more cytotoxic) in assay [3] was found to be 90.8%. Further, the viability (% of control) in assay [4] was determined as 14.4%. Besides, the Potency result in [5] and in assay [6] was “inactive” in each case. Also, the figures for the Potency in assay [7], in assay [8] and in assay [9] were 18.7 µM (active), 26.4 µM (active) and 10.5 µM (active), respectively.
For `NC1=N[C@H]2[C@H](CS[C@H]2CCCCC(=O)O)N1`, the cell viability, % of control (lower = more cytotoxic) in [3] is 175% [at 23.2 µM]. The viability (% of control) in assay [4] was determined as 126% [at 23.2 µM]. The Potency entry in assay [5], in [6], in assay [7], in assay [8] and in assay [9] was “inactive” in each case.

Source of the values: PubChem BioAssay (NCATS).
